Screening results (PubChem)
Compounds with a hit are over-represented: about 1.8% of the library has one in this group of screens.
PME-1 primary – blocks human protein phosphatase methylesterase 1; Q9Y570; recombinant PME-1, FP-Rh probe fluorescence polarization; inhibition, % at 5.9 µM; hit rate 0.53% among 320,000; AID 2130;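 active = inhibition above the campaign mean of all compounds plus 3 SD, cut at about 26% in these data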;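 also: competitive labeling of PME-1 active site by serine hydrolase directed probe; inhibitors block probe labeling so polarization falls and inhibition rises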
Target sequence (Q9Y570 whole entry, looked up): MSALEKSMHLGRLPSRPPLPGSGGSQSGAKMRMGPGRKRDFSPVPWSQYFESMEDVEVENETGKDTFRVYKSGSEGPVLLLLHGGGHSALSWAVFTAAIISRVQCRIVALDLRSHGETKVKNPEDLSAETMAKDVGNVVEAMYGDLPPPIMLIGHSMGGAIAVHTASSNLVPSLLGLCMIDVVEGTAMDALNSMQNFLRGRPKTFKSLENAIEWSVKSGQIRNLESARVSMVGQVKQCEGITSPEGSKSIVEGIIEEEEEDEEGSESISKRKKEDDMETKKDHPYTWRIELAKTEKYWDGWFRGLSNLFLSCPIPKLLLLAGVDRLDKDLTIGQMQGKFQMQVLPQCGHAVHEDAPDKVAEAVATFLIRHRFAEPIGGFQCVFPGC
Fam108B counter – counter-screen for RBBP9 inhibitors: inhibitors of mouse Fam108B; inhibition, % at 9.51 µM; hit rate 0.33% among 300,000; AID 1947; recombinant Fam108B, FP-Rh probe fluorescence polarization;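 active = inhibition above the screen mean inhibition plus 3 SD, computed separately per campaign, cut at about 18% in these data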;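 also: inhibitors lower polarization as less probe binds the enzyme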
PAD4 inh – blocks human protein arginine deiminase 4; hit rate 0.41% among 330,000; recombinant PAD4, RCA probe fluorescence polarization; inhibition, % at 6.36 µM; Q9UM07; AID 485272;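 active = percent inhibition above a cutoff equal to the mean of all tested compounds plus 3 SD, cut at about 15% in these data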
LYPLA1 inh – blocks human lysophospholipase 1, a PME1 counter-screen; hit rate 0.16% among 320,000; inhibition, % at 5.9 µM; O75608; recombinant LYPLA1, FP-Rh probe fluorescence polarization;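 active = inhibition above the mean of all tested compounds plus 3 SD, set per campaign, cut at about 14% in these data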;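 also: inhibitors block serine hydrolase probe labeling of LYPLA1 so polarization falls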
LYPLA2 inh – counter-screen for PME1 inhibitors: inhibitors of human LYPLA2; O95372; recombinant LYPLA2, FP-Rh probe fluorescence polarization; inhibition, % at 5.9 µM; hit rate 0.38% among 320,000; AID 2177;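 active = inhibition above the screen-wide mean plus 3 SD, limit set per campaign, cut at about 26% in these data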
Target sequence (O95372 whole entry, looked up): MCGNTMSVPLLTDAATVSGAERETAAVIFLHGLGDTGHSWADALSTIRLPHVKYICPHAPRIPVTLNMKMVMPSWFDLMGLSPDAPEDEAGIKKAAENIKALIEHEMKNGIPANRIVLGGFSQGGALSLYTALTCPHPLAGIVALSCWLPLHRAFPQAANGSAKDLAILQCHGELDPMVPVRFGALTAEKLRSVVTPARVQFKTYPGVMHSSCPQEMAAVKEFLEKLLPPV
GSTO1 inh – blocks human GSTO1 in RBBP9 counter-screen; inhibition, % at 5.96 µM; AID 1974; hit rate 1.1% among 300,000; recombinant GSTO1, activity-based probe fluorescence polarization;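 active = inhibition above the campaign mean inhibition plus 3 SD, cut at about 35% in these data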
PAD4 FP conf – confirmation of human PAD4 inhibitors. shares compounds with PAD4 inh. hit rate 28% among 1,200. recombinant PAD4, RCA probe fluorescence polarization. inhibition, % at 6.36 µM;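 active = mean inhibition across replicates above the hit cutoff set by the earlier primary screen, cut at about 15% in these data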;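 also: inhibitors block active-site labeling by the probe so polarization falls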
Each line names hits and unclear results; the compound was inactive in the other large screens (follow-up assays come after a bar, where shown).

COC(=O)c1ccc(NC(=O)CSC2=NCCN2)cc1	PAD4 inh 18 | PAD4 FP conf 30
CCc1nnc(N/N=C\c2ccc(OC(C)=O)c(OC)c2)n1N	PAD4 inh 25.3 | PAD4 FP conf inactive
O=C(COc1ccc(Cl)cc1)Nc1ccc(NC(=O)c2ccco2)cc1	PAD4 inh 26.7 | PAD4 FP conf inactive
CCCCCC(=O)N(Cc1ccccc1)c1c(N)n(CCOC)c(=O)[nH]c1=O	PAD4 inh 38 | PAD4 FP conf inactive
Cc1nn(Cc2ccc(C(=O)N3CCN(C(=O)c4ccco4)CC3)o2)c(C)c1[N+](=O)[O-]	none
Cc1nnc(SCC(=O)NC(C)(C)C)n1NCc1cccc(Br)c1	none
CC(=O)N1CCN(c2ccc(NS(=O)(=O)c3ccc(C)cc3)cc2)CC1	PAD4 inh 24.0 | PAD4 FP conf inactive
Nc1c(C(=O)Nc2ccc(Cl)c(C(=O)O)c2)sc2nc3c(cc12)CCCC3	none
CCCC1OC23CCCCC2C(C#N)(C(=N)O3)C1(C#N)C#N (centres undefined)	PAD4 inh 17 | PAD4 FP conf inactive
CCC(Sc1nc(C)cc(C)n1)C(=O)NC1=NN=C(c2ccc(C)cc2)CS1 (centres undefined)	PAD4 inh 66 | PAD4 FP conf 55
Fc1ccc(Cn2c(SCc3ccc(F)c(C(F)(F)F)c3)nnc2C(F)(F)F)cc1	PAD4 inh 23 | PAD4 FP conf inactive
CC(=NC1CCCC1)c1c(C)[nH]n(-c2nc3ccccc3s2)c1=O	PAD4 inh 19.0 | PAD4 FP conf 17.5
CC(=O)Oc1ccc(C(=O)Cc2ccc3ccccc3n2)c(O)c1C	none
Cc1ccc(NC(=O)/C(=C\c2ccc([N+](=O)[O-])cc2)NC(=O)c2ccccc2)cc1	none
CCCCCN1N=C(C)CC1=O	PAD4 inh 22.4 | PAD4 FP conf inactive
Cc1cccc(C)c1NC(=S)N=Nc1c(O)n(C)c2ccc(S(=O)(=O)N3CCOCC3)cc12	none
Cc1ccc2oc(C(=O)Nc3cc(C)on3)c(C)c2c1	none (no result: Fam108B counter, GSTO1 inh)
CCC1C(=O)N=C(SCC(=O)Nc2ccc(C(=O)OC)cc2)NC1=O (centres undefined)	PAD4 inh 16 | PAD4 FP conf 21
O=C(O)c1cc(S(=O)(=O)Nc2ccc3oc(=O)sc3c2)ccc1O	PAD4 inh 36.5, GSTO1 inh 59.8 | PAD4 FP conf 18.7
CCN(C(=O)CSc1nnc(C)c(=O)[nH]1)c1cccc2ccccc12	none (no result: PME-1 primary, Fam108B counter, LYPLA1 inh, LYPLA2 inh, GSTO1 inh)
N#CCOC(=O)C1CCN(S(=O)(=O)c2ccc3c(c2)OCCO3)CC1	none
Cc1cc2ccccc2n1CCNC(=O)COc1ccccc1	PAD4 inh 23 | PAD4 FP conf inactive
O=C(COCc1cc(-c2ccc3c(c2)OCO3)on1)N1CCN(c2cccc(C(F)(F)F)c2)CC1	none
Cc1ccc(OCC(=O)NNC(=O)Nc2ccc(Cl)cc2)c(Br)c1	none
COc1ccc(NC(=S)N2CCCC2c2ccc(OC)c(OC)c2)cc1 (centres undefined)	none
Cc1cc(C)nc(SCC(=O)NC2=NN=C(c3ccc(Br)cc3)CS2)n1	PAD4 inh 38 | PAD4 FP conf 21
Cc1cc(C)c(C)c(S(=O)(=O)N2CCC(C(=O)N3CCCC3)CC2)c1C	PAD4 inh 58 (no result: Fam108B counter, GSTO1 inh) | PAD4 FP conf inactive
CC(C)Cn1c(=O)c2sccc2n2c(CCCC(=O)N3CCC(N4CCCCC4)CC3)nnc12	none
Cc1[nH]n(-c2ccccc2)c(=O)c1C(c1cccc([N+](=O)[O-])c1O)c1c(C)[nH]n(-c2ccccc2)c1=O	PAD4 inh 64, GSTO1 inh 64 | PAD4 FP conf inactive
CC(C)CNc1nnnc2c1sc1nc(N3CCOCC3)c3c(c12)CC(C)(C)SC3	PAD4 inh 27 | PAD4 FP conf inactive
CCc1nnc(N/N=C/c2ccc(O)c(OC)c2)n1N	PAD4 inh 38.4 | PAD4 FP conf inactive
COc1ccccc1NC(=O)C1CCN(S(=O)(=O)c2cccs2)CC1	PAD4 inh 18 (no result: Fam108B counter, GSTO1 inh) | PAD4 FP conf inactive
COc1ccc(CCNC(=O)COC(=O)Cn2cnc3c2c(=O)n(C)c(=O)n3C)cc1	none (no result: Fam108B counter, GSTO1 inh)
CCC(=O)c1ccc(N2CCN(C(=O)c3cccs3)CC2)c(F)c1	none
COc1ccc(NC(=O)CSc2nnc(-c3ccco3)c(-c3ccco3)n2)cc1OC	none
Cc1ccc(-c2noc(C3CCCN(S(=O)(=O)c4ccc5ccccc5c4)C3)n2)o1 (centres undefined)	none
O=C1CC(Sc2cccs2)C(=O)N1c1ccccc1 (centres undefined)	PAD4 inh 24 | PAD4 FP conf inactive
O=C1NC(Cc2ccccc2)C(=O)N1CC(=O)N1CCCc2ccccc21 (centres undefined)	none
Cc1oc2c(C)c(O)ccc2c(=O)c1-c1ccc2ccccc2n1	PAD4 inh 84 | PAD4 FP conf inactive
COc1ccc(NC2CC(=O)N(c3ccccc3)C2=O)cc1 (centres undefined)	none
O=[N+]([O-])c1ccc(Sc2ccccc2)nc1	none
Nc1nnc(SCC(=O)OCC(=O)Nc2ccccc2)s1	none
Cc1cc(O)c(C(C)C)cc1N=Cc1cc([N+](=O)[O-])ccc1O	none
Cc1cc(/C=C(\C#N)c2nc3ccccc3[nH]2)c(C)n1C	none
O=C(NC(=S)Nc1ccccc1)c1ccc(Br)o1	none
Fc1ccccc1OCCCCN1CCCCC1	none
COc1ccc(N2C(=O)CSC23C(=O)N(CC(=O)NC2CCCC2)c2ccccc23)cc1 (centres undefined)	PAD4 inh 16 | PAD4 FP conf inactive
CCOC(=O)C1=C(COC(=O)c2ccc([N+](=O)[O-])s2)NC(=O)NC1C (centres undefined)	PAD4 inh 26 (no result: PME-1 primary, Fam108B counter, LYPLA1 inh, LYPLA2 inh, GSTO1 inh) | PAD4 FP conf 17
Cc1c(C(=O)Oc2ccc(-c3cnc4ccccc4n3)cc2)cccc1[N+](=O)[O-]	PAD4 inh 62.2 | PAD4 FP conf 57.2
COc1cc(/C=C2\CCn3c2nc2cc(C(=O)O)ccc2c3=O)ccc1OC(F)F	none
CCOC(=O)c1sc2nc(CSc3ccccc3)nc(N3CCC(C(N)=O)CC3)c2c1C	PAD4 inh 39.9 | PAD4 FP conf inactive
CC(=O)NN1C(=O)c2ccc3c4c(ccc(c24)C1=O)C(=O)N(NC(C)=O)C3=O	PAD4 inh 136.1, GSTO1 inh 37.5 | PAD4 FP conf 142.6
CCOc1ccccc1Oc1c(C)oc2c(CN3CCN(CCO)CC3)c(O)ccc2c1=O	none
O=[N+]([O-])c1ccccc1-c1ccc(/C=N/n2cnnc2)o1	none
Fc1ccc(C2CC(c3ccco3)=Nc3ccccc3S2)cc1 (centres undefined)	PAD4 inh 15 | PAD4 FP conf inactive
Cc1nnc(SCC(=O)c2ccc([N+](=O)[O-])cc2)s1	none
N#CC12COC3(CCCCC3C1(C#N)C#N)OC2=N (centres undefined)	PAD4 inh 22 | PAD4 FP conf inactive
CCN(C[C@H]1N[C@@](Cc2ccccc2)(C(=O)OC)[C@H]2C(=O)N(Cc3ccccc3)C(=O)[C@@H]12)C(=O)C1CCCCC1	none (no result: PME-1 primary, Fam108B counter, LYPLA1 inh, LYPLA2 inh, GSTO1 inh)
